# Screening results deposited in PubChem BioAssay by National Center for Advancing Translational Sciences (NCATS).
# Pf growth 48h – Primary qHTS for delayed death inhibitors of the malarial parasite plastid, 48 hour incubation; P. falciparum luciferase growth in erythrocytes, 48 h; Potency, µM (doses to about 28.7 µM), actives largely listed as inhibitors; actives 5.9% (n = 310,000); AID 504832, 2011
#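 Luciferase-expressing P. falciparum in infected erythrocytes (2% hematocrit, 0.1% parasitemia final) in RPMI 1640/0.5% Albumax were exposed to compound for 48 hours at 37 C, 5% CO2; growth read as luminescence.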
# LASV entry inh – qHTS for Inhibitors of binding or entry into cells for Lassa Virus; Lassa virus pseudotype entry inhibition, cell reporter; Potency, µM (top dose mostly 37.9 µM), hits mostly inhibitors; actives 1.2% (n = 300,000); calls by dose curve; tested in HEK293 cells; note: nearly all actives have a fitted effect of over 50% in size
# HCMV inh – qHTS Assay for inhibitors of the human cytomegalovirus (HCMV); HFF cells, HCMV-luciferase reporter, 72 h; stronger effect = lower value; activity change, negative = inhibition, % at 57.5 µM; actives 4.5% (n = 410,000); AID 1259415, 2018; in the data active = activity change below about -60%; inconclusive = no clear call, values can overlap the other calls; inactive = above about -39%
#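 After 16 h attachment at 37C, HFF cells received test compound and HCMV-luciferase (1 PFU/cell); reporter luminescence read 72 h later, data normalized against buffer-only and known inhibitor Salinomycin.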
# MARV entry inh – qHTS for inhibitors of binding or entry into cells for Marburg Virus; Marburg virus pseudotyped entry inhibition, cell reporter; Potency, µM (top dose mostly 37.8 µM), actives largely listed as inhibitors; actives 1.8% (n = 300,000); AID 540276, 2011; calls by dose curve; tested in HEK293 cells
# HCV inh – qHTS Assay for Inhibitors of Hepatitis C Virus (HCV); Potency, µM (series often up to 41.8 µM), hits mostly inhibitors; Huh7.5.1 HCVcc-Cre infection, luciferase reporter, 44 h; actives 3.4% (n = 340,000); AID 651820, 2012
#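 After 44 h co-culture of compound, cells and HCVcc-Cre (~0.5 moi), substrate is added for 15 min at room temperature and luciferase measured over 15 sec. Cells were seeded at 1,000/well and pre-cultured 4 h.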
# Pf growth 96h – Primary qHTS for delayed death inhibitors of the malarial parasite plastid, 96 hour incubation | P. falciparum luciferase reporter growth, 96 h | Potency, µM (doses to about 28.7 µM), hits mostly inhibitors | actives 6.9% (n = 320,000) | AID 504834, 2011
#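 Delayed-death screen, second-generation endpoint: infected erythrocytes, 2% hematocrit, 0.05% parasitemia final; 96 hours at 37 C, 5% CO2; luciferase detection reagent; luminescence decrease equals reduced growth.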
# Hits are given with their value; . = inactive; ? = inconclusive; / = no result given; [ ] = another dose, or the depositor's remark. Sampled rows, rich in hits. Any-hit rate of the full collection: about 14%. Unless noted, calls come from the whole dose curve; as a rule, active = well fitted inhibition curve with a large enough effect; inconclusive = small, poorly fitted or top-dose-only effect, or another doubt; inactive = no such curve, though single readings can be large or run the other way.
SMILES,Pf growth 48h,LASV entry inh,HCMV inh,MARV entry inh,HCV inh,Pf growth 96h
COC(=O)c1ccc(Nc2nc(-c3ccccc3Cl)nc3ccccc23)cc1,/,?,.,/,/,/
Cc1cccc(Oc2sc(C(=O)c3ccccc3)c(N)c2C#N)c1,.,1.6µM,.,?,10µM,.
CN(C)c1cccc(C(=O)NNC(=O)NC2CCCCC2)c1,.,.,?,.,.,6.6µM
Cc1ccc(CN2CCN(CC(=O)N3CCC4(CC3)OCCO4)C2=O)cc1,/,.,.,.,.,3.7µM
CCC(C(=O)N(C)Cc1ccccc1)n1nc(C)c2sc3ccccc3c2c1=O (configuration not stated),/,.,.,.,/,/
COc1cc(C)c(CN2CCN(S(=O)(=O)c3ccc(Cl)s3)CC2)cc1OC,?,/,.,/,?,?
C#C[C@]1(OC(C)=O)CC[C@H]2[C@@H]3CCC4=C/C(=N/O)CC[C@@H]4[C@H]3CC[C@@]21CC,.,/,/,/,/,0.953µM
CCOCN(C(=O)CCl)c1c(C)cccc1CC,13µM,.,.,?,?,?
Cc1ccc(NC(=O)c2ccc3c(c2)OCCO3)cc1C,.,?,.,?,?,.
CCCCSCCCNC(=O)CN1C(=O)COc2ccc(S(=O)(=O)N3CCC(C)CC3)cc21,/,.,.,.,/,/
Cc1ccccc1C1=CCN(c2ncc(NC(=O)c3ccc(Cl)cc3)cc2C(=O)O)CC1,/,.,.,/,/,/
CCOC(=O)c1sc(NC(=O)/C=C/c2cnn(CC)c2C)c(C(=O)OCC)c1C,?,?,.,?,?,8.3µM
CCc1cccc(CC)c1N(COC)C(=O)Cn1cnc2ccccc21,.,.,?,?,.,.
Cc1ccc(N2CCN(Cc3nnc(-c4ccccc4F)o3)CC2)c(C)c1,/,?,.,.,/,/
Nc1cc2ccncc2c2ccccc12,0.117µM,/,-95.6,/,.,?
COc1cc(CNc2ncnc3c2ncn3[C@H]2CN(Cc3ccco3)C[C@@H](CO)O2)cc(OC)c1OC,/,/,.,/,/,/
N#Cc1c(Nc2ccccc2)sc(C(=O)c2ccccc2)c1N,.,.,.,.,?,.
CCC(CC)C(=O)Nc1cc([N+](=O)[O-])ccc1Cl,.,.,.,?,.,7.4µM
Cc1c(Cl)cccc1Nc1sc(C(=O)c2ccccc2)c(N)c1S(=O)(=O)c1ccccc1,/,?,.,?,/,/
CCC(=O)NCCCNc1nc2c(C)cccc2cc1C#N,.,.,.,.,?,.
Cc1cc(C)c(C(=O)Nc2ccc3c(c2)OCCO3)c(C)c1,/,/,.,/,/,/
COc1ccccc1N1CCc2c(C)nc3c(OC)cccc3c21,13.1µM,.,/,?,?,?
Cc1cccc(Cn2c(CNC(=O)c3ccccc3)nc3ccccc32)c1,/,.,.,.,/,/
Cc1ccc(NC(=O)O/N=C/c2c(C)nn(C(C)(C)C)c2C)cc1Cl,?,?,-86,?,.,.
COc1ccc(CC(=O)NCC2(c3ccc(OC)c(OC)c3)CCCC2)cc1,.,.,.,?,.,.
SMILES,Pf growth 48h,LASV entry inh,HCMV inh,MARV entry inh,HCV inh,Pf growth 96h
COc1ccc(C(=O)CCC(=O)NCCc2c[nH]c3ccccc23)cc1OC,?,?,.,.,?,?
O=C(Nc1ccccc1F)c1ccc(O)c2ncccc12,4.1µM,/,/,/,/,1.5µM
CN(C)c1ccc(-c2ccnc3c2CC(C)(C(=O)NCc2cccc(Cl)c2)O3)cc1 (configuration not stated),/,/,.,/,/,/
COC(=O)c1cc2oc(C)cc2n1Cc1ccccc1Cl,/,/,.,.,/,/
COc1ccc(C(=O)OCC(=O)NC2CC2)cc1OC,.,/,.,/,.,?
COc1cccc2c3c(c(C)nc12)CCN3c1ccccc1,?,.,-77.8,?,?,?
CCN(C(=O)COC(=O)c1cc(C)n(C2CC2)c1C)c1ccccc1,?,.,.,.,.,.
CCOc1ccccc1NC(=O)C1CCN(c2nc(-c3ccc(OC)cc3)no2)CC1,.,/,.,/,.,.
CC(C)COc1ccc(C(=O)Nc2ccccc2[N+](=O)[O-])cc1,.,?,.,?,.,10µM
COc1cc(NC(=O)C2Cc3ccccc3CN2S(C)(=O)=O)cc(OC)c1 (configuration not stated),.,.,.,.,.,1.9µM
CC(=O)N(C(C)=O)c1ncc2c([nH]c3ccccc32)c1C#N,.,.,-77,?,.,?
COc1cc(-c2nc3n(n2)C(c2ccc(F)cc2)C2=C(CCCC2=O)N3)cc(OC)c1OC (configuration not stated),5.2µM,.,.,?,?,.
COc1ccc(CNC(=O)/C=C/C(=O)O)cc1OC,.,.,.,.,.,.
C#CC[N+](CC)(CC)CC#Cc1cccc(Cl)c1,10.4µM,.,.,.,.,?
CN1NC(=O)c2ccccc2NC1=S,/,/,-60.7,/,/,/
c1ccc2sc(NN=C3CCCCCC3)nc2c1,.,?,.,?,?,.
Cc1ccccc1-n1ncc2c1CC(C)(C)CC2NC(=O)CCC(F)(F)F (configuration not stated),?,.,.,.,.,.
Oc1ccc(C23CC4CC(CC(C4)C2)C3)cc1O,5.2µM,/,?,/,?,7.4µM
COc1ccccc1CNC(=O)CCCN1C(=O)COc2ccc(C)cc21,.,.,.,.,.,9.3µM
O=C1NN(c2ccccc2)C(=O)/C1=C\c1ccccc1OCC(=O)N1CCOCC1,.,.,.,.,.,.
C[n+]1c2n(c3ccccc31)N=C(c1cc(C(C)(C)C)c(O)c(C(C)(C)C)c1)CS2,?,?,-100.7,11.2µM,?,.
O=C(CNC(=O)c1ccccc1Cl)N/N=C/c1ccc([N+](=O)[O-])s1,?,?,-93,?,13µM,?
Cc1ccc(NC(=O)c2ccc3c(c2)OCCO3)cc1S(=O)(=O)Nc1cccc(Cl)c1,.,?,.,?,10µM,.
CCOC(=O)C1=C(CNCCOc2ccc(OC)cc2)NC(=O)NC1c1ccc2c(c1)OCO2 (configuration not stated),12µM,.,.,.,?,?
Cc1ccc(-c2nn3c(-c4ccccc4)nnc3c3ccccc23)cc1,/,.,.,?,/,/
Cn1cc(S(=O)(=O)N2CCCCC2)cc1C(=O)Nc1cccc(C#N)c1,/,.,.,/,/,/
O=C(NCC1CCN(Cc2ccc(Cl)cc2)CC1)C1CCCN(c2ncnc3c2nc2n3CCCCC2)C1 (configuration not stated),12µM,/,-79,/,?,.
